Our source for the binding signal values is article PMC7862700, “An all-to-all approach to the identification of sequence-specific readers for epigenetic DNA modifications on cytosine”.

What all share (test): DAPPL (digital affinity profiling via proximity ligation, sequencing); 10 mM Tris-HCl pH 7.5, 50 mM NaCl, 1 mM DTT, 4% glycerol, room temperature, 30 min; GST-TFs on glutathione beads, 16-mer random dsDNA library, 0.1% formaldehyde crosslink after washing; high values mean tight binding
One assay has as its target T1, FEV (Homo sapiens, UniProt Q99581 1-238).
T1 sequence: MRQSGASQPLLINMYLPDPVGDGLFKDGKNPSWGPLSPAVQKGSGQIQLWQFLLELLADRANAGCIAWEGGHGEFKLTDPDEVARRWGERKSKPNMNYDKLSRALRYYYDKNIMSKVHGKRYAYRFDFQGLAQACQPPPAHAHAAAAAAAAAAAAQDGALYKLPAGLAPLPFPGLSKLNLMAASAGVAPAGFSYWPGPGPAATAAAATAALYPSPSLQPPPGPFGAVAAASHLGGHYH
As to conditions: protein: recombinant; tags: N-terminal GST; dsDNA, one strand shown. A digest of the protocol: (§1)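 Each value of binding signal is a hexamer's read frequency for a factor divided by the same hexamer's frequency in the tag-only sample. Barcoded, bead-captured GST fusions of human transcription factors made in yeast were pooled with that sample and incubated with 200 nmole of a random double-stranded 16-mer DNA library in Tris/NaCl/DTT/glycerol buffer at room temperature for 30 min. Washing, 0.1% formaldehyde crosslinking, proximity ligation, PCR and Illumina NextSeq500 sequencing followed.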

In a further assay the target is ETV5 (Homo sapiens, UniProt P41161 1-510). As to conditions: protein: recombinant; tags: N-terminal GST; dsDNA, one strand shown. A digest of the protocol:
as §1

The target in the next assay is HSF1 (Homo sapiens, UniProt Q00613 1-529). As to conditions: protein: recombinant; tags: N-terminal GST; chain copies: 3; dsDNA, one strand shown. The gist of the method:
as §1

In the next assay the target is T2, SPIC (Homo sapiens, UniProt Q8N5J4 1-248).
T2 sequence: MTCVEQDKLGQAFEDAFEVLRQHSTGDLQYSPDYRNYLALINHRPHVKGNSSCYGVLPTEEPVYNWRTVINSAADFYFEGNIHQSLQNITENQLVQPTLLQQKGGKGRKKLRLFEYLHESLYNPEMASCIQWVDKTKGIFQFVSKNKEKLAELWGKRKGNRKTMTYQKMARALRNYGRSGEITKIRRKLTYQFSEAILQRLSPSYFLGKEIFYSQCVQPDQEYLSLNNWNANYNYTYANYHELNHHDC
As to conditions: protein: recombinant; tags: N-terminal GST; dsDNA, one strand shown. A digest of the protocol: as §1

The target of a further assay is ELF4 (Homo sapiens, UniProt Q99607 1-663). Conditions: protein: recombinant; tags: N-terminal GST; dsDNA, one strand shown. The gist of the method: as §1
The next assay deals with T3, ELK4 (Homo sapiens, UniProt P28324-2 1-405).
T3 sequence: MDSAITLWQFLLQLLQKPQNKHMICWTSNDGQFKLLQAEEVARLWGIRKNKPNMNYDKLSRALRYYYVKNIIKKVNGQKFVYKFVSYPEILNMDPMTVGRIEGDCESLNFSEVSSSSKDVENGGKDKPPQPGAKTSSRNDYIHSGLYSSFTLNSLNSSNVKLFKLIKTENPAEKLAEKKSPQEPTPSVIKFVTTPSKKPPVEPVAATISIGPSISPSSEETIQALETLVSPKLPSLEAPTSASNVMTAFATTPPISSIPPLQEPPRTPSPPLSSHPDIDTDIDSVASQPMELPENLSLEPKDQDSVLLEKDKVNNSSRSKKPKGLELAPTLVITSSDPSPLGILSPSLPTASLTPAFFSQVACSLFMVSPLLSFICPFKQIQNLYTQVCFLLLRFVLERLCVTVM
As to conditions: protein: recombinant; tags: N-terminal GST; dsDNA, one strand shown. The gist of the method:
as §1

The next assay concerns the target T4, ETV2 (Homo sapiens, UniProt O00321 1-342).
T4 sequence: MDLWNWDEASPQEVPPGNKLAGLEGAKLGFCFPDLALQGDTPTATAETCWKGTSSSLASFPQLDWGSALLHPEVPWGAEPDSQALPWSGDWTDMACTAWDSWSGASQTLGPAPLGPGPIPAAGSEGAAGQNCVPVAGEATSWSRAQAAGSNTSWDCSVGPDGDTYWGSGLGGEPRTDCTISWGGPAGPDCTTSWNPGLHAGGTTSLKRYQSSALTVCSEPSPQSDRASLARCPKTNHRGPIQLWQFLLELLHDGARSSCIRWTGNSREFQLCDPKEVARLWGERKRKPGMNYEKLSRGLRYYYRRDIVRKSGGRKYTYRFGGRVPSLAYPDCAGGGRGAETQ
As to conditions: protein: recombinant; tags: N-terminal GST; dsDNA, one strand shown. The gist of the method:
as §1

The next assay deals with T5, ELF3 (Homo sapiens, UniProt P78545 1-371).
T5 sequence: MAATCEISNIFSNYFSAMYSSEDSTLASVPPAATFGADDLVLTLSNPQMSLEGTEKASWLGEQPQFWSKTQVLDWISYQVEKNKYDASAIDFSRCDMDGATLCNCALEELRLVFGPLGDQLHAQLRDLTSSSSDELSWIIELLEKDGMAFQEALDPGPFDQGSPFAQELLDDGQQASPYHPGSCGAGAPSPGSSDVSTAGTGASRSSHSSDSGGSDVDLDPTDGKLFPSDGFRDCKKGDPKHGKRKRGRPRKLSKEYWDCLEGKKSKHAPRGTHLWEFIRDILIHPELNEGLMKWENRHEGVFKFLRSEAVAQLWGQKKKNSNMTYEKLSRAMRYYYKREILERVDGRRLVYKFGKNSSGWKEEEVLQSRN
As to conditions: protein: recombinant; tags: N-terminal GST; dsDNA, one strand shown. A digest of the protocol: as §1

In the next assay the target is CRX (Homo sapiens, UniProt O43186 1-299). As to conditions: protein: recombinant; tags: N-terminal GST; dsDNA, one strand shown. The gist of the method:
as §1

For the next assay, the target named is ETV1 (Homo sapiens, UniProt P50549 1-477). Conditions: protein: recombinant; tags: N-terminal GST; dsDNA, one strand shown. The gist of the method: as §1
In the next assay the target is T6, ERF (Homo sapiens, UniProt P50548 1-548).
T6 sequence: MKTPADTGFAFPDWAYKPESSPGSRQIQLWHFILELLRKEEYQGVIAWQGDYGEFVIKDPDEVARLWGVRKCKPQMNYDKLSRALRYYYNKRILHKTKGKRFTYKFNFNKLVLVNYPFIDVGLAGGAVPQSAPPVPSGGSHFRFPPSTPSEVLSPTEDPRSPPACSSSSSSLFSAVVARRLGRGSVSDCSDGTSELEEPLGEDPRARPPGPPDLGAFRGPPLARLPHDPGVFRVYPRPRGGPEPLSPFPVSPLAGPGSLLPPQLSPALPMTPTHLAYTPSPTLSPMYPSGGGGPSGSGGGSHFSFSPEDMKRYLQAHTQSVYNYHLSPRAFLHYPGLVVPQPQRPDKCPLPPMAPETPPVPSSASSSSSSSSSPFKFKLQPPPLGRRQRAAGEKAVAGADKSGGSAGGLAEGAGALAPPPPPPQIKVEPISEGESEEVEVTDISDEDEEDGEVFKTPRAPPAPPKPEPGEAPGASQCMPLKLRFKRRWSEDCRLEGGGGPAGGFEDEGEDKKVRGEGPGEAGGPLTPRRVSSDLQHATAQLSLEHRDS
As to conditions: protein: recombinant; tags: N-terminal GST; dsDNA, one strand shown. A digest of the protocol:
as §1

Another assay concerns the target T7, ETV3L (Homo sapiens, UniProt Q6ZN32 1-361).
T7 sequence: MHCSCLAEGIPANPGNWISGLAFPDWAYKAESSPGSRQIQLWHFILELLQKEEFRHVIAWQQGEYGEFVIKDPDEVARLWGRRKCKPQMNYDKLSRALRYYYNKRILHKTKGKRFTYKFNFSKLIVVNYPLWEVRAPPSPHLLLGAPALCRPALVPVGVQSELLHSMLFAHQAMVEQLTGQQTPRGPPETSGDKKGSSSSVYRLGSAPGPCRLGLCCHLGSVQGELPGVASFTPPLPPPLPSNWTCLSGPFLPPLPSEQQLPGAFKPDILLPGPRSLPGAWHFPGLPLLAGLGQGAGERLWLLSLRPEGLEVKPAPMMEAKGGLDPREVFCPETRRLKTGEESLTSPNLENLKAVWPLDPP
As to conditions: protein: recombinant; tags: N-terminal GST; dsDNA, one strand shown. The gist of the method: as §1

In another assay the target is T8, ETS2 (Homo sapiens, UniProt P15036 1-469).
T8 sequence: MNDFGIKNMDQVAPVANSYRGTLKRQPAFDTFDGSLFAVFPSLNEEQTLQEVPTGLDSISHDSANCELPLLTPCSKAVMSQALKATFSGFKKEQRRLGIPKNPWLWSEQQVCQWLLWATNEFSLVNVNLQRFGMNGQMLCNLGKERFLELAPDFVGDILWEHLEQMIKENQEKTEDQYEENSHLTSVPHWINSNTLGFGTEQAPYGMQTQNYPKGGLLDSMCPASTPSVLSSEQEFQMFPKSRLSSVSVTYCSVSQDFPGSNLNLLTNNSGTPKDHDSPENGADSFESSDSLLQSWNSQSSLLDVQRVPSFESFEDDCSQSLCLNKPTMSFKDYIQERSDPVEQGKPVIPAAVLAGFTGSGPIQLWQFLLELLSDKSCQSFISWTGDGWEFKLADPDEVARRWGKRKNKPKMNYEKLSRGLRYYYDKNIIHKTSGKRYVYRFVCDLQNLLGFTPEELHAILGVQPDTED
Conditions: protein: recombinant; tags: N-terminal GST; dsDNA, one strand shown. The gist of the method: as §1

The target in the next assay is T9, SPDEF (Homo sapiens, UniProt O95238 1-335).
T9 sequence: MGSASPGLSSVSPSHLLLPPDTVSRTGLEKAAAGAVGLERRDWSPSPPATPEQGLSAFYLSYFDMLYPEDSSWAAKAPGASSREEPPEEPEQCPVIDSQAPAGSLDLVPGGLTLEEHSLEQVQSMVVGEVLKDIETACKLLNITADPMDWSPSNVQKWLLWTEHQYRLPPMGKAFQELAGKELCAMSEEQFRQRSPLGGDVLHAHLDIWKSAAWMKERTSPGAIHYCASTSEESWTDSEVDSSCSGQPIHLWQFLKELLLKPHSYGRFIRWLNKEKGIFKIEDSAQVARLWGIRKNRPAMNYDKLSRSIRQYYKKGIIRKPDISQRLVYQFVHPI
Conditions: protein: recombinant; tags: N-terminal GST; dsDNA, one strand shown. The gist of the method:
as §1

The next assay has as its target T10, ETV7 (Homo sapiens, UniProt Q9Y603 1-341).
T10 sequence: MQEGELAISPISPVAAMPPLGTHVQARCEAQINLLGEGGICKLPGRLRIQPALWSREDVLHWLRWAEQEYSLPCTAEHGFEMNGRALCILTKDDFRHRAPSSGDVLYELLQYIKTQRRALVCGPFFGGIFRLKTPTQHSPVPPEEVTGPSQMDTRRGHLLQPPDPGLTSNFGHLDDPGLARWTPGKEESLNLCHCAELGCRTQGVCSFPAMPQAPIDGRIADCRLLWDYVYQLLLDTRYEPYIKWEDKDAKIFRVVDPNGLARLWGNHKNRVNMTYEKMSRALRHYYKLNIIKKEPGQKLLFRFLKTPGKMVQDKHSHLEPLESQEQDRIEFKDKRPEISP
Conditions: protein: recombinant; tags: N-terminal GST; dsDNA, one strand shown. A digest of the protocol: as §1

In a further assay the target is T11, ELF5 (Homo sapiens, UniProt Q9UKW6-2 1-255).
T11 sequence: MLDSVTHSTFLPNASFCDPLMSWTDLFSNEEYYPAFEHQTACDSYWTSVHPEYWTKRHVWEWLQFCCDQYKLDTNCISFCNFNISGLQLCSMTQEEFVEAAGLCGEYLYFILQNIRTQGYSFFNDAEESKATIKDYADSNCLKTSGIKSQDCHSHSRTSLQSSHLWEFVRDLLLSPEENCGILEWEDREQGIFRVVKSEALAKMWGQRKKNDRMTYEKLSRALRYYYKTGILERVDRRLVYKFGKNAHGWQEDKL
As to conditions: protein: recombinant; tags: N-terminal GST; dsDNA, one strand shown. The gist of the method: as §1

The target in the next assay is T12, ETV3 (Homo sapiens, UniProt P41162-2 1-143).
T12 sequence: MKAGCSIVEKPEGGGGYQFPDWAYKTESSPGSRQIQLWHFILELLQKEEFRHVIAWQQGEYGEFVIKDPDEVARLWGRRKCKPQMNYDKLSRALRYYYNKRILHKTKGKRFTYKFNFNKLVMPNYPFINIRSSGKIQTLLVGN
As to conditions: protein: recombinant; tags: N-terminal GST; dsDNA, one strand shown. The gist of the method: as §1

A further assay concerns the target ETV6 (Homo sapiens, UniProt P41212 1-452). Conditions: protein: recombinant; tags: N-terminal GST; dsDNA, one strand shown. A digest of the protocol:
as §1

Chain of ETV5 (P41161 whole entry): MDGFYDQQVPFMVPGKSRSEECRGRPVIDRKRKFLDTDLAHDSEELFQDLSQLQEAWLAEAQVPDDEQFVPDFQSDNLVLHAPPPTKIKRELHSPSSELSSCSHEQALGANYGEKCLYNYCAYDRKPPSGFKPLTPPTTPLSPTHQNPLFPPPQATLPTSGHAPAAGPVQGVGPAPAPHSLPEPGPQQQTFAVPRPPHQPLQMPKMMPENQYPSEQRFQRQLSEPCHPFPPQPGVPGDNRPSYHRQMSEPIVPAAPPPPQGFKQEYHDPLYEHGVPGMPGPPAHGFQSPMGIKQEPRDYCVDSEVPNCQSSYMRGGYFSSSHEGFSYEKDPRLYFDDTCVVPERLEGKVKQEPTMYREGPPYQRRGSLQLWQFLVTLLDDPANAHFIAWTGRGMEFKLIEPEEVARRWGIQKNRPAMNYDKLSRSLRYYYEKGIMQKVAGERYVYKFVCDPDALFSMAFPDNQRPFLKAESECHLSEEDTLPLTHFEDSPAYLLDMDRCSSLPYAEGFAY
Chain of HSF1 (Q00613 whole entry): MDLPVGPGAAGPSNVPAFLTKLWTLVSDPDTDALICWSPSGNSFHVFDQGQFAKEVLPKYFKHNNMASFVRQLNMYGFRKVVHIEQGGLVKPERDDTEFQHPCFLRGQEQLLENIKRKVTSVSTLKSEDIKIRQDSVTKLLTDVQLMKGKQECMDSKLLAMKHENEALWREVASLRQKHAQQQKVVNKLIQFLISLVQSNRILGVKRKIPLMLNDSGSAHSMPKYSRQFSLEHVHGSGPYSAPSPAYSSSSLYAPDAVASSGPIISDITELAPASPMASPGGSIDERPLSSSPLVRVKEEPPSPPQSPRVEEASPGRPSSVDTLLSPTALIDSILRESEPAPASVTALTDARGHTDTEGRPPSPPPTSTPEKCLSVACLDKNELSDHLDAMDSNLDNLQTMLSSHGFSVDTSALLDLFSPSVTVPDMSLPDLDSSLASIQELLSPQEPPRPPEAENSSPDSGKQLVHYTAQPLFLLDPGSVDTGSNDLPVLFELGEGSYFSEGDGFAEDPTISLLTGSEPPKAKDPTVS
Chain of ETV6 (P41212 whole entry): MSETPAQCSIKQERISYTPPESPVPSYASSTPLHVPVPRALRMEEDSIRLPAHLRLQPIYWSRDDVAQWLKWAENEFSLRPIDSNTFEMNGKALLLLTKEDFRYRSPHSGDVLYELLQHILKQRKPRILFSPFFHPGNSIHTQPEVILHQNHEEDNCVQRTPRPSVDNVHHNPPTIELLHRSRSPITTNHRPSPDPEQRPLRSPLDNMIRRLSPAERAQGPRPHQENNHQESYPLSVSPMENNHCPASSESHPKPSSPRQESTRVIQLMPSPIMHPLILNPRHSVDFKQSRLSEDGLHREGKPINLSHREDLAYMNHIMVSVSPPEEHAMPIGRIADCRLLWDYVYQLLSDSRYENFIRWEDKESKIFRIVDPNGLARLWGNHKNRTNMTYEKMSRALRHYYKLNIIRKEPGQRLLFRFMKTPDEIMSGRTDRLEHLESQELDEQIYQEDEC
Chain of CRX (O43186 whole entry): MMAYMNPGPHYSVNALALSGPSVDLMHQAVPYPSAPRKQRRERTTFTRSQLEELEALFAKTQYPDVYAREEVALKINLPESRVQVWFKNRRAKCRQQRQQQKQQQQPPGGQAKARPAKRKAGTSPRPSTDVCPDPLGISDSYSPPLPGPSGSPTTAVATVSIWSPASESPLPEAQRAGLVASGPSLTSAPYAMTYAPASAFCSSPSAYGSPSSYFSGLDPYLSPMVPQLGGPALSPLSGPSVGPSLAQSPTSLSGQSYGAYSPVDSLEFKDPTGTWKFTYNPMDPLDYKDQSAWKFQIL
Chain of ETV1 (P50549 whole entry): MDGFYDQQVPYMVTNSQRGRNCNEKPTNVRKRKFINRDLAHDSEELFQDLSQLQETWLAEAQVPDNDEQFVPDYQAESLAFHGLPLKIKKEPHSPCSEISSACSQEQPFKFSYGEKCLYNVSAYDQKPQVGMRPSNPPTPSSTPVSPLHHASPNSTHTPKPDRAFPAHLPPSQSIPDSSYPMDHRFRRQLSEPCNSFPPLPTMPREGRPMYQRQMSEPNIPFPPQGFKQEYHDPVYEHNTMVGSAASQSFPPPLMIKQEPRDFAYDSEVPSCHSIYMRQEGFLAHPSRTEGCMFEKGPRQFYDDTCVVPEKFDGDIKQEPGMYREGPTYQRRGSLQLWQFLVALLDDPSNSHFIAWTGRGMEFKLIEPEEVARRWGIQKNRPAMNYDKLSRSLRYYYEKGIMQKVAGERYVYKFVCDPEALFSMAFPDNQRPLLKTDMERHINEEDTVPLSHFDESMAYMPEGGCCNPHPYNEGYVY
Chain of ELF4 (Q99607 whole entry): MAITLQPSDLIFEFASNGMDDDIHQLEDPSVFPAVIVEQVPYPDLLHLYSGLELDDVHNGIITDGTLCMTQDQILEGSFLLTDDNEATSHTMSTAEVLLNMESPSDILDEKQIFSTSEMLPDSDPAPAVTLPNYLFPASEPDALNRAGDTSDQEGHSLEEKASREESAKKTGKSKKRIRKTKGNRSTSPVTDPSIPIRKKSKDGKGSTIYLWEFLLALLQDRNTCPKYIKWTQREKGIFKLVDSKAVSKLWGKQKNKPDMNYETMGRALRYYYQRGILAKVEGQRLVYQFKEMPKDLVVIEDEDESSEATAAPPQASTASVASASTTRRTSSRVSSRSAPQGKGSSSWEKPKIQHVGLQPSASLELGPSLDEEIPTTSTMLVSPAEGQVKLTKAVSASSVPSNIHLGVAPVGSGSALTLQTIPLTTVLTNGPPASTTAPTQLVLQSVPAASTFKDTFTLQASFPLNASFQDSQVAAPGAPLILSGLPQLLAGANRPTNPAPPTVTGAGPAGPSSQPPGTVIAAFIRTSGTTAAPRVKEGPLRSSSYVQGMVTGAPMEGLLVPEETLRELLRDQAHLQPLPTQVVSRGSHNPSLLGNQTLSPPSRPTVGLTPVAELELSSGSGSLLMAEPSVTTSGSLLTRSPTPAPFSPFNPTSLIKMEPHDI

For the sequence TAACTG, the binding signal is 1.28 fold enrichment (6-mer frequency, TF over GST control) in the assay with FEV; 1.22 fold enrichment (6-mer frequency, TF over GST control) with ETV5; 1.25 fold enrichment (6-mer frequency, TF over GST control) with HSF1; 1.42 fold enrichment (6-mer frequency, TF over GST control) with SPIC; 1.19 fold enrichment (6-mer frequency, TF over GST control) with ELF4; 1.23 fold enrichment (6-mer frequency, TF over GST control) with ELK4. Further, the binding signal in the assay with ETV2 was 1.31 fold enrichment (6-mer frequency, TF over GST control); in the assay with ELF3 it was 1.47 fold enrichment (6-mer frequency, TF over GST control); in the assay with CRX, 1.5 fold enrichment (6-mer frequency, TF over GST control); in the assay with ETV1, 1.09 fold enrichment (6-mer frequency, TF over GST control); with ERF it was 1.11 fold enrichment (6-mer frequency, TF over GST control); with ETV3L, 1.23 fold enrichment (6-mer frequency, TF over GST control). For the same sequence, the binding signal in the assay with ETS2 is 1.31 fold enrichment (6-mer frequency, TF over GST control); with SPDEF, 1.2 fold enrichment (6-mer frequency, TF over GST control); with ETV7, 1.28 fold enrichment (6-mer frequency, TF over GST control); with ELF5 it was 1.16 fold enrichment (6-mer frequency, TF over GST control); with ETV3, 1.25 fold enrichment (6-mer frequency, TF over GST control); with ETV6, 1.26 fold enrichment (6-mer frequency, TF over GST control).
